Test results published in PubChem BioAssay AID1159580 (chemical genetic matrix, 2015).
Values joined by “and” are separate entries in the source; they are usually repeats but may differ in a detail not shown here. Equal values may be shown once. Screen size: about 5,500 compounds; about 2,000 (36%) were called active. About 18% were inconclusive and are not listed. Cut-off read from the data, not from the text of the source: active = normalized growth mostly below about 0.91 (no sharp cut-off); inconclusive = no clear call, values can overlap the other calls; inactive = mostly above about 0.92. The list shows a part of the results.

Assay: chemical genetic growth profiling, strain panel (AID 1159580);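 note: tested at 20 µM; growth read once vehicle control cultures reached saturation at 30 °C; 1 = growth at the plate median or of vehicle wells; lower values mean less growth of the strain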
Conditions: S. cerevisiae deletion strains, growth OD

Measured: normalized growth

COc1ccc(C2CC(=O)c3ccc(OC)cc3O2)cc1 (centres undefined)
active: locus YBR009C, strain hhf1, hits give low values 0.854 | locus YBR021W, strain FUR4, hits give low values 0.805 | locus YDL074C, strain BRE1, hits give low values 0.689 | locus YDL192W, strain arf1, hits give low values 0.891 | locus YDR162C, strain NBP2, hits give low values 0.74 | locus YDR195W, strain ref2 1.19 [resistant] | locus YDR318W, strain mcm21, hits give low values 0.906 | locus YDR392W, strain spt3, hits give low values 0.538 | locus YDR502C, strain sam2, hits give low values 0.882 | locus YEL061C, strain CIN8, hits give low values 0.905 | locus YER155C, strain BEM2 (second series), hits give low values 0.683 | locus YER167W, strain BCK2, hits give low values 0.89 | locus YGL086W, strain mad1, hits give low values 0.898 | locus YGL240W, strain doc1, hits give low values 0.786 | locus YGL248W, strain PDE1, hits give low values 0.843 | locus YGL253W, strain hxk2, hits give low values 0.891 | locus YGR135W, strain pre9, hits give low values 0.857 | locus YGR229C, strain SMI1, hits give low values 0.504 | locus YGR252W, strain gcn5, hits give low values 0.628 | locus YHR030C, strain SLT2, hits give low values 0.744 and 0.843 | locus YHR129C, strain ARP1, hits give low values 0.882 | locus YHR142W, strain chs7, hits give low values 0.842 | locus YIL066C, strain RNR3, hits give low values 0.793 | locus YIR030C, strain dcg1, hits give low values 0.92 | locus YJL095W, strain BCK1, hits give low values 0.523 and 0.838 | locus YJL164C, strain tpk1, hits give low values 0.898 | locus YJL166W, strain qcr8, hits give low values 0.859 | locus YJR066W, strain TOR1, hits give low values 0.805 | locus YKL009W, strain mrt4, hits give low values 0.862
inactive: locus YAL021C, strain ccr4, hits give low values 0.953 | locus YAL026C, strain drs2, hits give low values 0.939 | locus YAL030W, strain snc1, hits give low values 0.954 | locus YBL061C, strain skt5, hits give low values 0.948 | locus YBR023C, strain chs3, hits give low values 0.915 | locus YBR171W, strain sec66, hits give low values 0.936 | locus YBR229C, strain ROT2, hits give low values 0.963 | locus YBR231C, strain swc5, hits give low values 0.921 | locus YBR279W, strain paf1, hits give low values 0.95 | locus YCL011C, strain gbp2, hits give low values 0.928 | locus YCL016C, strain dcc1, hits give low values 0.939 | locus YCL029C, strain bik1, hits give low values 0.923 | locus YCL061C, strain MRC1, hits give low values 0.932 | locus YCL069W, strain vba3, hits give low values 0.961 | locus YCR088W, strain abp1, hits give low values 0.957 | locus YDL005C, strain med2, hits give low values 0.96 | locus YDL035C, strain GPR1, hits give low values 0.872 | locus YDL040C, strain nat1, hits give low values 0.956 | locus YDL101C, strain DUN1, hits give low values 0.9 | locus YDL185W, strain tfp1, hits give low values 0.938 | locus YDR001C, strain nth1, hits give low values 0.951 | locus YDR069C, strain doa4, hits give low values 0.953 | locus YDR101C, strain arx1, hits give low values 0.93 | locus YDR137W, strain rgp1, hits give low values 0.966 | locus YDR159W, strain sac3, hits give low values 0.929 | locus YDR297W, strain sur2, hits give low values 0.948 | locus YDR334W, strain swr1, hits give low values 0.961 | locus YDR335W, strain msn5, hits give low values 0.953 | locus YDR388W, hits give low values 0.955 | locus YEL003W, strain gim4, hits give low values 0.94 | locus YEL037C, strain rad23, hits give low values 0.962 | locus YEL061C, strain CIN8 (second series), hits give low values 0.967 | locus YER015W, strain faa2, hits give low values 0.96 | locus YER016W, strain bim1, hits give low values 0.963 | locus YER110C, hits give low values 0.937 | locus YER111C, strain swi4, hits give low values 0.959 | locus YER155C, strain BEM2, hits give low values 0.979 | locus YFR010W, strain ubp6, hits give low values 0.954 | locus YGL078C, strain dbp3, hits give low values 0.958 | locus YGL167C, strain pmr1, hits give low values 0.938 | locus YGL173C, strain kem1, hits give low values 0.931 | locus YGL227W, strain vid30, hits give low values 0.959 | locus YHR013C, strain ard1, hits give low values 0.866 | locus YHR027C, strain rpn1, hits give low values 0.965 | locus YHR079C, strain IRE1 (second series), hits give low values 0.97 | locus YHR079C, strain IRE1, hits give low values 0.878 | locus YHR094C, strain hxt1, hits give low values 0.956 | locus YHR200W, strain rpn10, hits give low values 0.929 | locus YIL073C, strain SPO22, hits give low values 0.772 | locus YIL125W, strain kgd1, hits give low values 0.94 | locus YJL092W, strain hpr5, hits give low values 0.957 | locus YJL095W, strain BCK1 (second series), hits give low values 0.927 | locus YJL115W, strain asf1, hits give low values 0.954 | locus YJL129C, strain trk1, hits give low values 0.992 | locus YJL134W, strain LCB3, hits give low values 0.975 | locus YJL154C, strain vps35, hits give low values 0.977 | locus YJL168C, strain set2, hits give low values 0.95 | locus YJL187C, strain SWE1 (second series), hits give low values 0.868 | locus YJL187C, strain SWE1, hits give low values 0.948 | locus YJR043C, strain POL32, hits give low values 0.861
